Test results published in PubChem BioAssay (NCATS).
Results filed as inconclusive are left out. Entries that show only a call come without a potency. Unmarked numbers belong to inactive results. Activity calls are given as the source filed them. The call rests on the fitted dose curve; in most records, active means well fitted curve in the direction sought with a large enough effect; inconclusive means small, poorly fitted or top-dose-only effect, or another doubt; inactive means no such curve, though single readings can be large; an effect the other way counts as inactive or inconclusive.

Tests used:
[1] = biological target: Rap guanine nucleotide exchange factor 3 (Homo sapiens) (UniProt O95398); assay: Confirmatory qHTS for agonist of cAMP-regulated guanine nucleotide exchange factor 3 (EPAC1) (AID 1645881);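 further: EPAC1 catalysed release of BODIPY-GDP from Rap1B seen as fluorescence loss; nearly all actives have a fitted effect of over 75% in size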
Chain of Rap guanine nucleotide exchange factor 3 (Homo sapiens) (O95398 whole entry, looked up): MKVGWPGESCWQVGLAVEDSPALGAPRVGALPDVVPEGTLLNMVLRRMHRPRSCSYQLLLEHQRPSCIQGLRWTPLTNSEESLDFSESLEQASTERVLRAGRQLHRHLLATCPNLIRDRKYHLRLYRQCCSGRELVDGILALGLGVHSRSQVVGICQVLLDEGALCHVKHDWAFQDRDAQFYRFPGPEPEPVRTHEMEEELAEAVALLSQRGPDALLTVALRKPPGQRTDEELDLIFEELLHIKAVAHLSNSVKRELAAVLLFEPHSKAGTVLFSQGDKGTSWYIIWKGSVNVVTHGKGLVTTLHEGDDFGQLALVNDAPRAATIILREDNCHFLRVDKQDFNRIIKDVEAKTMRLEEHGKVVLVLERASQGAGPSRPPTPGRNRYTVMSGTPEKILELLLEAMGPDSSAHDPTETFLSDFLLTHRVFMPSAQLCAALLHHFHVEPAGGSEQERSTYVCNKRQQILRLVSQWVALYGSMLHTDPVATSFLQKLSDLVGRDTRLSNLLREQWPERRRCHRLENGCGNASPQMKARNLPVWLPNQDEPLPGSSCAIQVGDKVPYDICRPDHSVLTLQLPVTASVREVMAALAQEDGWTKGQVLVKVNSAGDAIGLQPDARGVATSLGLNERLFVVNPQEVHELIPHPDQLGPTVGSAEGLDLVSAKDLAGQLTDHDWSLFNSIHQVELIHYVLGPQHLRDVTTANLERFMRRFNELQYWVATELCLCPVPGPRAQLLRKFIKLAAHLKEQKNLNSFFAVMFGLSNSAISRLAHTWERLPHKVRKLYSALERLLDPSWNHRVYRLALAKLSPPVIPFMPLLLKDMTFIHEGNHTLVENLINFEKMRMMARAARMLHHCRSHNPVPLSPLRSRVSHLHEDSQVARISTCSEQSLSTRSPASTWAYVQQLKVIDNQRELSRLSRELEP

[2] = biological target: Rap guanine nucleotide exchange factor 4 (Homo sapiens) (UniProt Q8WZA2); assay: Confirmatory qHTS for agonist of cAMP-regulated guanine nucleotide exchange factor 4 (EPAC2) (AID 1645884);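 further: nucleotide exchange releases bodipy-GDP from Rap1 and this lowers its fluorescence; nearly all actives have a fitted effect of over 65% in size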
Chain of Rap guanine nucleotide exchange factor 4 (Homo sapiens) (Q8WZA2 whole entry, looked up): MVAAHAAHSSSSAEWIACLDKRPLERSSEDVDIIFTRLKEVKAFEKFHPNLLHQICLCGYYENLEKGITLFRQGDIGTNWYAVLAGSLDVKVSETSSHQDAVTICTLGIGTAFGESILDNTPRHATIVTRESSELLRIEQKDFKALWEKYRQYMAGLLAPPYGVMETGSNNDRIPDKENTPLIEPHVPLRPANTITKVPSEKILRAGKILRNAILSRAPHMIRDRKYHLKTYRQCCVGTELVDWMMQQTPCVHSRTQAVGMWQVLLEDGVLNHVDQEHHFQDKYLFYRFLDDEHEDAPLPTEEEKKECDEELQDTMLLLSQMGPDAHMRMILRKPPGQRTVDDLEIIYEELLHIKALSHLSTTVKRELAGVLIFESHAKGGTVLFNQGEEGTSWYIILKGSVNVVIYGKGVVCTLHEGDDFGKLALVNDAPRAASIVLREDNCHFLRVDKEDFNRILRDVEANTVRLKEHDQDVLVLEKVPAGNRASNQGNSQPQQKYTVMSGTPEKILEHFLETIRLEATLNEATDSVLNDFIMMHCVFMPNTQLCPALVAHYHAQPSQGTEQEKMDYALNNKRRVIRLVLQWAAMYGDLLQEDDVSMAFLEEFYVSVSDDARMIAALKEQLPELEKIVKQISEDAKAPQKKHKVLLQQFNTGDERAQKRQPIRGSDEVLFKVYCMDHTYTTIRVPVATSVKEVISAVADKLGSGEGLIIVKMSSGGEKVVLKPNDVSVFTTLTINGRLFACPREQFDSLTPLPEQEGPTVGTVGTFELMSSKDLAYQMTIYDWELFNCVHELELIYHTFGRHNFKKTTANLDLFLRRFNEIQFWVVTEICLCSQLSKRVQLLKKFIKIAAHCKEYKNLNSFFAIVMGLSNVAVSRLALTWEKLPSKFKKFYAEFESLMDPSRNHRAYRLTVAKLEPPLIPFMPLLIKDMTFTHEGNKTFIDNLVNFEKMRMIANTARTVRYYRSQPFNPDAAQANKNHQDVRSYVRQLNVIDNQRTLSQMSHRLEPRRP

[3] = biological target: Rap guanine nucleotide exchange factor 4 (Homo sapiens) (UniProt Q8WZA2); assay: Confirmatory qHTS for antagonist of cAMP-regulated guanine nucleotide exchange factor 4 (EPAC2) (AID 1645885); further: nearly all actives have a fitted effect of over 25% in size; further: potency means the concentration at half of the fitted maximal effect
[4] = biological target: Rap guanine nucleotide exchange factor 3 (Homo sapiens) (UniProt O95398); assay: Counterscreen qHTS for antagonist of cAMP-regulated guanine nucleotide exchange factor 3 (EPAC1) (AID 1645888);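 further: fluorescence loss as bound BODIPY-GDP is released from Rap1B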
Summary of the method: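 Measured: fluorescence of BODIPY-GDP bound to Rap1B, which falls as exchange proceeds. Conditions include 50 uM competing GDP, 5 and 30 min reads, and a later cAMP challenge for antagonist detection.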

Row | SMILES | Potency [1] | Potency [2] | outcome [3] | Potency [3] | Potency [4] | activation [2] | activity change, negative = inhibition [4]
1 | O=C(Nc1cc(Cl)cc(Cl)c1)c1ccc(F)c(S(=O)(=O)NC2CCCC2)c1 | inactive | inactive | inactive [at 12.7 µM] | – | – | – | –
2 | CC(C)Oc1cc(F)ccc1-c1cc(C(=O)Nc2ccc(C(C)C)cc2)[nH]n1 | inactive | inactive | – | inactive | – | – | –
3 | Cc1ccc(C2c3c(-c4cc(C)ccc4O)n[nH]c3C(=O)N2Cc2ccco2)cc1 (stereo not given) | inactive | inactive | inactive [at 12.7 µM] | – | – | – | –
4 | Cc1ccc(C)n1-c1nn(S(=O)(=O)c2ccccc2)c2cccc(F)c12 | inactive | inactive | – | 13.5 µM (active) | – | – | –
5 | CN(C)S(=O)(=O)c1ccc(N2CCCC2)c(C(=O)NCC2COc3ccccc3O2)c1 (stereo not given) | inactive | inactive | – | 30.1 µM (active) | inactive | – | –
6 | COc1ccc(-n2c(NC(=O)c3ccco3)c(C#N)c3nc4ccccc4nc32)cc1 | inactive | inactive | – | inactive | inactive | – | –
7 | C=CCOC(=O)C1=C(C)NC(C)=C(C(=O)OCC=C)C1c1ccco1 | inactive | – | – | inactive | – | 7.19% [at 17.1 µM, percent relative to cAMP agonist control] | -5.56% [at 30.8 µM]
8 | CN1CCN(c2cc(N3CCN(C(=O)c4ccco4)CC3)c3c4c(onc24)-c2ccccc2C3=O)CC1 | inactive | inactive | – | inactive | inactive | – | –
9 | CCn1c(SCC(=O)N/N=C/C=C\c2ccco2)nc2ccccc21 | inactive | inactive | – | inactive | inactive | – | –
10 | Cc1ccc(Cn2ccnc2SCC(=O)Nc2ccc3c(c2)OCO3)cc1 | inactive | inactive | – | inactive | inactive | – | –
11 | COc1ccc(C(=O)CSc2nnc(-c3ccco3)c(-c3ccco3)n2)cc1 | inactive | inactive | – | inactive | inactive | – | –
12 | Cc1ccc(/C=C(\C#N)C(=O)Nc2cccc3ncccc23)o1 | inactive | inactive | – | inactive | inactive | – | –
13 | CCOC(=O)c1c(NC(=O)CSc2nnnn2-c2ccccc2OCC)sc2c1CC(C)(C)NC2(C)C | inactive | – | – | inactive | – | 5.6% [at 17.1 µM, percent relative to cAMP agonist control] | -5.37% [at 30.8 µM]
14 | COc1ccc(OCc2nc3ccccc3n2Cc2ccc(C(C)(C)C)cc2)cc1 | inactive | inactive | – | inactive | inactive | – | –
15 | CC(c1nc2ccccc2n1Cc1ccccc1)n1c(-c2cnccn2)nc2ccccc21 (stereo not given) | inactive | inactive | – | inactive | inactive | – | –
16 | COc1ccc(C(CC(=O)c2ccc(C)cc2)C(C#N)C#N)cc1OC (stereo not given) | inactive | inactive | – | inactive | inactive | – | –
17 | S=c1[nH]nc(-c2cc(-c3ccccc3)n[nH]2)n1/N=C/c1cccc(Cl)c1 | inactive | inactive | – | inactive | inactive | – | –
18 | O=C1C=C(NS(=O)(=O)c2ccccc2)C(=O)c2ccccc21 | inactive | inactive | – | inactive | inactive | – | –
19 | CS(=O)(=O)c1ccc(C(=O)NCCN2C(=O)S/C(=C\c3cccnc3)C2=O)cc1[N+](=O)[O-] | inactive | – | – | inactive | – | 1.36% [at 17.1 µM, percent relative to cAMP agonist control] | -27.7% [at 30.8 µM]
20 | Cc1cccc(S(=O)(=O)Nc2ccc(S(=O)(=O)Nc3nccs3)cc2)c1 | inactive | inactive | – | 75.7 µM (active) | inactive | – | –
21 | CC1OC(CC(=O)O)CC2=C1C(=O)c1c(O)cccc1C2=O (stereo not given) | inactive | inactive | – | inactive | inactive | – | –
22 | O=C(/C=C/c1ccccc1Cl)c1ccc(O)cc1 | inactive | – | – | inactive | – | 13.2% [at 17.1 µM, percent relative to cAMP agonist control] | 8.95% [at 30.8 µM]
23 | O=C1c2cccc3cc([N+](=O)[O-])cc(c23)C(=O)N1/N=C/c1ccc(O)cc1O | inactive | inactive | – | inactive | inactive | – | –
24 | O=C(O)c1ccc(-c2nc(-c3ccc(Cl)cc3Cl)cs2)cc1 | inactive | – | – | inactive | – | 10.1% [at 17.1 µM, percent relative to cAMP agonist control] | -4.87% [at 30.8 µM]
25 | COCCN1C(=O)c2[nH]nc(-c3ccccc3O)c2C1c1ccc(Cl)c(Cl)c1 (stereo not given) | inactive | inactive | – | inactive | inactive | – | –
26 | CCc1cc(C(=O)Nc2ccc(S(=O)(=O)NC3=NCCCCC3)cc2)sc1C | inactive | – | – | inactive | – | 5.65% [at 17.1 µM, percent relative to cAMP agonist control] | 4.61% [at 30.8 µM]

Row | SMILES | Potency [1] | Potency [2] | outcome [3] | Potency [3] | Potency [4] | activation [2] | activity change, negative = inhibition [4]
27 | Cc1ccccc1C(=O)Nc1cccc(C(=O)N/N=C/c2cc(Cl)cc([N+](=O)[O-])c2O)c1 | inactive | inactive | – | inactive | inactive | – | –
28 | CCc1ccc2c(c1)NC(=O)C2(C)Cc1ccc(F)cc1 (stereo not given) | inactive | – | – | inactive | – | 12.7% [at 17.1 µM, percent relative to cAMP agonist control] | 16.2% [at 30.8 µM]
29 | O=C(CCCn1c(SCC(=O)c2ccc(O)c(O)c2)nc2ccccc2c1=O)NCC1CCCO1 (stereo not given) | inactive | inactive | – | inactive | inactive | – | –
30 | COc1ccc(Cl)cc1NC(=O)CN(C)C(=O)c1cc(-c2ccncc2)nc2ccccc12 | inactive | inactive | – | inactive | inactive | – | –
31 | O=C(O)c1ccc(N/N=C/c2ccc(-c3ccccc3Cl)o2)cc1 | inactive | – | – | inactive | – | 7.2% [at 17.1 µM, percent relative to cAMP agonist control] | 1.4% [at 30.8 µM]
32 | Cc1nc(-c2ccc(Cl)cc2)sc1CCNC(=O)c1cccs1 | inactive | inactive | – | inactive | inactive | – | –
33 | CC(C)N(Cc1ccccc1)C(=O)c1nc(-c2ccc(Cl)cc2)n2c1CCCCC2 | inactive | inactive | inactive [at 12.7 µM] | – | inactive | – | –
34 | O=S(=O)(NCC(c1cccnc1)N1CCN(c2ccccc2F)CC1)c1cccs1 (stereo not given) | inactive | – | – | inactive | – | 0% [at 17.1 µM, percent relative to cAMP agonist control] | -13.6% [at 30.8 µM]
35 | Cc1cc(O)cc(C)c1NS(=O)(=O)c1ccc2ccccc2c1 | inactive | inactive | – | inactive | inactive | – | –
36 | COc1ccc(OC)c(NC(=O)C2(C)CCN2CCc2ccccc2)c1 (stereo not given) | inactive | inactive | – | 42.6 µM (active) | inactive | – | –
37 | Cc1cc(/C=C2\SC(=S)NC2=O)c(C)n1-c1cccc(O)c1 | inactive | inactive | – | inactive | inactive | – | –
38 | Cc1ccc(NC(=O)C2(C)CCN2CCc2ccccc2)cc1 (stereo not given) | inactive | – | – | inactive | – | -1.02% [at 17.1 µM, percent relative to cAMP agonist control] | 1.14% [at 30.8 µM]
39 | COc1cc(O)c(C(C)=O)c2c1C=CC(C)(C)O2 | inactive | inactive | – | inactive | inactive | – | –
40 | Cc1cc(SCC(=O)c2ccc(O)c(O)c2)n2nc(C)c(-c3ccccc3)c2n1 | inactive | inactive | – | inactive | inactive | – | –
41 | CCC1=NN2C(=N)/C(=C/c3ccc(OS(=O)(=O)c4ccccc4)cc3)C(=O)N=C2S1 | inactive | inactive | – | inactive | inactive | – | –
42 | CCOc1ccc(S(=O)(=O)Nc2ccc(F)cc2)c(C)c1C | inactive | inactive | – | inactive | inactive | – | –
43 | CCOC(=O)c1c(C)oc2c1c(C=NCCO)c(O)c1ccccc12 | inactive | – | – | inactive | – | 10.2% [at 17.1 µM, percent relative to cAMP agonist control] | 33.4% [at 30.8 µM]
44 | N#CCCN(CCC#N)S(=O)(=O)c1ccc(C(=O)Nc2nnc(C3=COCCO3)o2)cc1 | inactive | inactive | – | inactive | inactive | – | –
45 | COc1cccc(/C=C2\SC(=S)NC2=O)c1OS(=O)(=O)c1ccc(NC(C)=O)cc1 | inactive | – | – | inactive | – | 5.66% [at 17.1 µM, percent relative to cAMP agonist control] | -18.9% [at 30.8 µM]
46 | Cc1ccc(OCC(=O)Nc2ccc(Cl)c(-c3nc4ccccc4[nH]3)c2)cc1C | inactive | inactive | inactive [at 12.7 µM] | – | inactive | – | –
47 | CCc1nc2c(OCC3CCCCC3)cccn2c1N(C)C(=O)c1ccc(C)cc1 | inactive | inactive | – | inactive | inactive | – | –
48 | OC(CSc1ccccc1)CN1CCN(c2cccc(Cl)c2)CC1 (stereo not given) | inactive | – | – | inactive | – | 5.38% [at 17.1 µM, percent relative to cAMP agonist control] | 12.2% [at 30.8 µM]
49 | Cc1ccc(-c2cc(C(=O)Nc3ccc(S(=O)(=O)Nc4onc(C)c4C)cc3)c3ccccc3n2)cc1 | inactive | – | – | inactive | – | 6.25% [at 17.1 µM, percent relative to cAMP agonist control] | 1.26% [at 30.8 µM]
50 | Oc1ccc(Cc2ccc(Cl)cc2)c(O)c1 | inactive | – | – | inactive | – | 7.91% [at 17.1 µM, percent relative to cAMP agonist control] | -18.2% [at 30.8 µM]
51 | CCN1CCc2c(sc(NC(=O)c3cc4ccccc4cc3OC)c2C(N)=O)C1 | inactive | – | – | inactive | – | 8.91% [at 17.1 µM, percent relative to cAMP agonist control] | -3.83% [at 30.8 µM]
